From PubChem BioAssay (NCI) come the findings set out here.

Among the test systems are HCT-15 colon; HT29 colon; SNB-75 CNS; SNB-19 CNS; U251 CNS; PC-3 prostate; SK-MEL-5 melanoma; UACC-62 melanoma; LOX IMVI melanoma; SK-MEL-28 melanoma; SK-MEL-2 melanoma; EKVX NSCLC; SN12C renal; UO-31 renal; TK-10 renal; ACHN renal; CAKI-1 renal; A498 renal; CCRF-CEM leukemia; MOLT-4 leukemia.
Common to all, as to experiment: NCI-60 one-dose screen, 48 h (100 = growth as untreated, 0 = no growth, -100 = all killed)
What all share (conditions): 10 µM unless noted

The structures appear in SMILES notation. The panel holds about 83,000 compounds, 20% with a hit somewhere; the sample as a whole holds those more often.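 Each cell line was grown in a 96-well plate and treated with one concentration of compound for 48 hours. Values below 10 were considered active.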 A number with no mark means an inactive call. Active and inactive are the calls of the source.

For `CCOC(=O)c1ccc2c(c1)c1c(C)c3cnccc3c(C)c1n2C`, the growth is -64.9% (active) in the assay with HCT-15 colon; -44.6% (active) with HT29 colon; -45% (active) with SNB-75 CNS; -15% (active) with SNB-19 CNS; -45.1% (active) with U251 CNS; -21.7% (active) in the assay on PC-3 prostate. The growth with SK-MEL-5 melanoma is -99% (active); with UACC-62 melanoma, -77.3% (active); in the assay on LOX IMVI melanoma, -62.2% (active); in the assay with SK-MEL-28 melanoma, -97.7% (active); with SK-MEL-2 melanoma it was -89% (active); in the assay with EKVX NSCLC, -13.4% (active). In addition, the growth in the assay with SN12C renal is -58.2% (active); with UO-31 renal it was -53.6% (active); in the assay on TK-10 renal, -65.3% (active); in the assay with ACHN renal, -95% (active); in the assay on CAKI-1 renal, -25% (active); in the assay with A498 renal, -78.7% (active). The growth was -2.56% (active) in the assay with CCRF-CEM leukemia and 2.2% (active) with MOLT-4 leukemia.

With `Cc1ccc(Nc2cc(N)nc(N)n2)cc1`, the growth with HCT-15 colon is 104%; in the assay on HT29 colon, 103%; in the assay with SNB-75 CNS, 84.2%; in the assay on SNB-19 CNS it was 110%; in the assay with U251 CNS, 109%; in the assay with PC-3 prostate, 98%. In addition, the growth in the assay on SK-MEL-5 melanoma was 98.2%; with UACC-62 melanoma, 97.2%; with LOX IMVI melanoma, 97.9%; with SK-MEL-28 melanoma it was 105%; in the assay on SK-MEL-2 melanoma, 112%; in the assay on EKVX NSCLC, 95.7%. Also, the growth was 110% in the assay on SN12C renal; 87.7% in the assay on UO-31 renal; 108% with TK-10 renal; 102% in the assay with ACHN renal; 87.1% with CAKI-1 renal; 105% with A498 renal. Further, the growth in the assay on CCRF-CEM leukemia is 107%; with MOLT-4 leukemia, 91.3%.

Consider `O=CN1N=C(c2cccc(Nc3ccncc3)c2)CC1c1ccc2c(c1)OCO2` (stereo not given), for which the growth with HCT-15 colon was 95.7%; with HT29 colon, 69.8%; with SNB-75 CNS it was 88.4%; with SNB-19 CNS it was 99.7%; in the assay on U251 CNS it was 94.8%; with PC-3 prostate, 84.9%. The growth in the assay with SK-MEL-5 melanoma was 91.8%; with UACC-62 melanoma it was 99.6%; with LOX IMVI melanoma, 95.3%; in the assay with SK-MEL-28 melanoma, 97.7%; in the assay on SK-MEL-2 melanoma, 85.5%; with EKVX NSCLC, 67.6%. Moreover, the growth in the assay on SN12C renal was 99.3%; with UO-31 renal it was 86.9%; with TK-10 renal it was 109%; in the assay on ACHN renal, 97.2%; in the assay on CAKI-1 renal it was 80.7%; in the assay on A498 renal, 96.5%. The growth in the assay on CCRF-CEM leukemia is 86.1%; in the assay on MOLT-4 leukemia, 92.3%.

As for `Cc1ccc(C(F)(F)F)cc1N1CCN(C(=O)[C@H]2C[C@H]2c2ccc(C(F)(F)F)nc2)CC1`, the growth is 93.2% in the assay on HCT-15 colon; 79.8% in the assay on HT29 colon; 92.2% in the assay with SNB-75 CNS; 90.5% in the assay on SNB-19 CNS; 94.2% with U251 CNS; 77.7% in the assay on PC-3 prostate. The growth in the assay on SK-MEL-5 melanoma is 81.6%; with UACC-62 melanoma it was 74.8%; with LOX IMVI melanoma it was 96.2%; with SK-MEL-28 melanoma, 100%; in the assay with SK-MEL-2 melanoma, 89.1%; in the assay on EKVX NSCLC, 90.7%. For the same molecule, the growth is 92.6% in the assay on SN12C renal; 69% with UO-31 renal; 96.4% in the assay with TK-10 renal; 91.8% in the assay on ACHN renal; 69.3% in the assay on CAKI-1 renal; 95.3% in the assay with A498 renal. In addition, the growth in the assay on CCRF-CEM leukemia was 90.2%; with MOLT-4 leukemia, 73.2%.

In the case of `CCCn1cnc2c(c1=N)C(c1ccc(Cl)cc1)c1sc3c(F)cccc3c1O2` (stereo not given), the growth with HCT-15 colon was 40.9%; with HT29 colon, 20.8%; in the assay with SNB-75 CNS, 90.2%; with SNB-19 CNS, 87.5%; in the assay on U251 CNS, 59.8%; in the assay on PC-3 prostate, 65.8%. Besides, the growth with SK-MEL-5 melanoma is 63.7%; with UACC-62 melanoma, 85.4%; with LOX IMVI melanoma it was 82.3%; in the assay on SK-MEL-28 melanoma, 80.1%; in the assay with SK-MEL-2 melanoma, 103%; in the assay with EKVX NSCLC it was 80%. Also, the growth in the assay with SN12C renal was 69.3%; with UO-31 renal, 50.5%; with TK-10 renal it was 102%; with ACHN renal, 84.1%; with CAKI-1 renal, 70.6%; with A498 renal it was 94.7%. Also, the growth is 64.4% in the assay with CCRF-CEM leukemia and 56.7% with MOLT-4 leukemia.

For `CC1(C)CC[C@]2(CO)CC[C@]3(C)[C@H](CC[C@@H]4[C@@]5(C)CC[C@H](O)C(C)(C)[C@@H]5CC[C@]43C)[C@H]2[C@H]1O`, the growth in the assay with HCT-15 colon was 93.4%; in the assay on HT29 colon, 56.3%; in the assay on SNB-75 CNS it was -33.7% (active); in the assay with SNB-19 CNS it was 96.1%; in the assay on U251 CNS it was 62.3%; with PC-3 prostate, 68.2%. The growth is 91.8% in the assay on SK-MEL-5 melanoma; 90.6% in the assay with UACC-62 melanoma; 76.2% in the assay on LOX IMVI melanoma; 91.2% in the assay with SK-MEL-28 melanoma; 104% in the assay on SK-MEL-2 melanoma; 106% with EKVX NSCLC. The growth was 65.6% with SN12C renal; 114% with UO-31 renal; 58.7% in the assay with TK-10 renal; 77.2% with ACHN renal; 99.9% in the assay with CAKI-1 renal; 91.5% in the assay with A498 renal. Also, the growth is 98.5% with CCRF-CEM leukemia and 86.3% in the assay with MOLT-4 leukemia.

Turning to `C#C[C@]1(O)CC[C@H]2[C@@H]3CC=C4c5sc(-c6ccccc6)nc5CC[C@]4(C)[C@H]3CC[C@@]21C`, the growth with HCT-15 colon is 52.3%; with HT29 colon, 74.2%; in the assay with SNB-75 CNS, 63.6%; in the assay with SNB-19 CNS it was 88%; with U251 CNS it was 69.8%; in the assay on PC-3 prostate, 65.7%. The growth is 97.4% in the assay with SK-MEL-5 melanoma; 91.6% with UACC-62 melanoma; 74.9% in the assay on LOX IMVI melanoma; 61.2% with SK-MEL-28 melanoma; 92% in the assay on SK-MEL-2 melanoma; 92.8% with EKVX NSCLC. For the same molecule, the growth in the assay with SN12C renal was 88.2%; in the assay with UO-31 renal, 77%; in the assay on TK-10 renal, 126%; in the assay on ACHN renal, 85.6%; in the assay on CAKI-1 renal, 55.2%; in the assay on A498 renal it was 91%. In addition, the growth with CCRF-CEM leukemia is 67.4%; with MOLT-4 leukemia it was 63.8%.

As for `C=C(C)[C@@H]1CC[C@]2(C#N)CC[C@]3(C)[C@H](CC[C@@H]4[C@@]5(C)CCCNC(C)(C)[C@@H]5CC[C@]43C)[C@@H]12`, the growth with HCT-15 colon is 23%; in the assay on HT29 colon, 9.37% (active); in the assay on SNB-75 CNS, 83.9%; with SNB-19 CNS, 78.6%; with U251 CNS, 16.7%; in the assay on PC-3 prostate, 68.7%. The growth was 86.4% in the assay on SK-MEL-5 melanoma; 88.6% in the assay on UACC-62 melanoma; -44.3% (active) with LOX IMVI melanoma; 97.3% in the assay with SK-MEL-28 melanoma; 110% with SK-MEL-2 melanoma; 68.9% with EKVX NSCLC. The growth is 60.3% in the assay with SN12C renal; 71.8% in the assay with UO-31 renal; 118% with TK-10 renal; 94.6% in the assay on ACHN renal; 62.2% in the assay on CAKI-1 renal; 82.4% in the assay on A498 renal. In addition, the growth with CCRF-CEM leukemia is 50.6%; with MOLT-4 leukemia, 40%.
